Results taken from PubChem BioAssay (NCATS).
A number with no mark means an inactive call. Results filed as inconclusive are left out. Active and inactive are the calls of the source. Unless noted, the call rests on the fitted dose curve; in most records, active means well fitted curve in either direction with a large enough effect (not every such curve was filed as active); inconclusive means small, poorly fitted or top-dose-only effect, or another doubt; inactive means flat fitted curve, though single readings scatter.

Columns and labels:
[1] = AP1 Signaling Pathway (AID 357); conditions: ME-180 AP-1-bla reporter, EGF-induced, beta-lactamase ratio, 5 h; at 17.2 µM (top of the series) unless noted;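 further: ME-180 reporter cells stimulated with EGF at its EC50 level; on the % scale 0 is the no-effect control and ±100 the full control effect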
Summary of the method: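 Modulation of EGF-driven AP-1 transcription was assessed with a beta-lactamase reporter in ME-180 cells. Compound and EC50 EGF were co-incubated 5 hours at 37 °C before 2.5-hour CCF4 loading at room temperature and dual-emission reading.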

[2] = Stat Signaling Pathway (AID 446); conditions: ME-180 SIE beta-lactamase reporter, IL-6 stimulated, 5 h; at 17.2 µM (top of the series) unless noted;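 further: ME-180 cervical cancer cells given 40 pM IL-6 alongside compound; SIE-controlled beta-lactamase reporter measured as 460/530 nm FRET emission ratio; on the % scale 0 is the no-effect control and ±100 the full control effect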
Summary of the method: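 Screening format detects activators and inhibitors alike: ME-180 SIE-bla cells stimulated at 40 pM IL-6 for 5 hrs with compound, then dual-emission beta-lactamase read at 405 nm excitation.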

[3] = target: Glucocorticoid receptor (Homo sapiens) (UniProt P04150); assay: GR-GFP Redistribution (AID 450;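 active means compounds whose dose series gives a full or clear partial fitted curve of increased nuclear translocation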; further: potency means the concentration at half of the fitted maximal effect)
Sequence of Glucocorticoid receptor (Homo sapiens) (P04150 whole entry, looked up): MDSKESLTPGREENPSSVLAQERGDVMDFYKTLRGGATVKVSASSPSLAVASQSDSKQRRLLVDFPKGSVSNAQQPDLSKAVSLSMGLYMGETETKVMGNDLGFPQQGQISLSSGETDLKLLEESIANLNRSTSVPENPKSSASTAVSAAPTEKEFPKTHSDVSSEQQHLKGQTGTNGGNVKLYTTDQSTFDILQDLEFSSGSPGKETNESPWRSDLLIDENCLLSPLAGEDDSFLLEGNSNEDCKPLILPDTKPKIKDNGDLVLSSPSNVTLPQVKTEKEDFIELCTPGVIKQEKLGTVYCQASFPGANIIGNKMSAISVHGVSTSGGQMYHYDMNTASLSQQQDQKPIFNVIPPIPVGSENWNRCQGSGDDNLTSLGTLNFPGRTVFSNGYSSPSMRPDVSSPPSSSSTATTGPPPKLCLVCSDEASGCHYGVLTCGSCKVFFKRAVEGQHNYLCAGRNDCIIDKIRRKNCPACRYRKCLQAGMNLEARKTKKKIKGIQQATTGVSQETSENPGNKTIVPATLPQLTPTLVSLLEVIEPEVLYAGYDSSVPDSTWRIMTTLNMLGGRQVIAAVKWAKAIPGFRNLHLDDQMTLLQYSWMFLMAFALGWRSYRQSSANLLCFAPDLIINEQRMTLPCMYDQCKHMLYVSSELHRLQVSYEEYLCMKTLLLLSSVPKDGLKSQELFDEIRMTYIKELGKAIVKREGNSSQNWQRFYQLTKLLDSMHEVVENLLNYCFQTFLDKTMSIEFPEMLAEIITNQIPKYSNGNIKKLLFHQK

| Structure (SMILES) | activity change, negative = inhibition [1] | activity, negative = inhibition [2] | Potency [3] [µM] |
| --- | --- | --- | --- |
| CC1(C)Cc2c(sc(NC(=O)c3ccc(Br)o3)c2C#N)CO1 | -3.32% | -9.34% | > 20.6 |
| CCCCNC(=O)c1c(N)n(/N=C/c2cccnc2)c2nc3ccccc3nc12 | -12% | 16.8% | > 20.6 |
| CC(=O)c1cc(CN2CCCCC2)cc(OC(C)C)c1 | 15.3% | 13.1% | > 20.6 |
| COc1ccc(OC)c(NS(=O)(=O)c2ccc(N3CCCC3=O)cc2)c1 | 18.1% | 11.3% | > 20.6 |
| COc1ccc2c(c1OC)C(=O)N1c3ccccc3C(=O)N(c3ccc(F)cc3)C21 (configuration not stated) | -3.68% | -12.3% | > 20.6 |
| CCOC(=O)C1=C(CSc2nc(-c3ccncc3)ccc2C#N)OC(N)=C(C#N)C1c1cccnc1 (configuration not stated) | 20.1% | -14.4% | > 20.6 |
| O=c1c2ccccc2[nH]c(=S)n1CCN1CCC(=C(c2ccc(F)cc2)c2ccc(F)cc2)CC1 | 10.4% | -6.03% | > 20.6 |
| CCOC(=O)c1ccc(N2C(=O)CC(Sc3nnc(C)s3)C2=O)cc1 (configuration not stated) | 6.1% | 1.82% | > 20.6 |
| CC(C)OC(=O)C(C#N)c1nc2ccccc2nc1N1CCN(Cc2ccc3c(c2)OCO3)CC1 (configuration not stated) | -10.5% | -12.7% | > 20.6 |
| O=C(O)CC(NCc1ccco1)C(=O)OCC1CCCO1 (configuration not stated) | 11.5% | -1.58% | > 20.6 |
| COc1cccc(C(=O)c2sc(NC(C)C)nc2N)c1 | -116% (active) | -103% (active) | > 20.6 |
| CCCSc1nnc2n(C)c(=O)c3c4c(sc3n12)CCC4 | -1.82% | -5.35% | > 20.6 |
| CCOC(=O)c1cc2c(=O)n3cccc(C)c3nc2n(CCc2ccccc2)c1=N | 9.31% | 29.4% | > 20.6 |
| CCSc1nc2sc3c(c2c2nnc(SCC(=O)NCc4ccco4)n12)CCCC3 | -11.8% | -18.7% | > 20.6 |
| N#C/C(C(=O)NCc1ccco1)=C1/SC(Cc2ccc(Cl)cc2)C(=O)N1c1ccccc1 (configuration not stated) | -16.2% | -13.4% | > 20.6 |
| COCCCNc1nc(-c2ccncc2)nc2ccccc12 | -12.4% | -12.9% | > 20.6 |
| CC12CN3CC(C)(CN(C1)C3c1ccc(Br)cc1O)C2 (configuration not stated) | -9.61% | -0.00253% | > 20.6 |
| COc1cc([C@@H]2[C@H]3CNCC=C3C(C#N)=C(N)C2(C#N)C#N)ccc1OC(C)C | 14% | 10.8% | > 20.6 |
| CCOc1ccc(C2=Nn3c(nnc3-c3ccccn3)SC2)cc1 | -11.7% | 3.43% | > 20.6 |
| N#Cc1nc(COc2ccc(Br)cc2)oc1N1CCN(Cc2ccccc2)CC1 | -15.5% | 8.74% | > 20.6 |

| Structure (SMILES) | activity change, negative = inhibition [1] | activity, negative = inhibition [2] | Potency [3] [µM] |
| --- | --- | --- | --- |
| CCCCCSc1nc(N2CCOCC2)c2c(c1C#N)CC(C)(C)OC2 | -13.1% | 9.95% | > 20.6 |
| CC(C)(C)OC(=O)NCCC(=O)Oc1ccc2ccc(=O)oc2c1 | 16.1% | 12.7% | > 20.6 |
| Cc1cccc(OCC(=O)N2CCC(N3CCCCCC3)CC2)c1 | 4.73% | 5.82% | > 20.6 |
| C=CCOc1ccc(/C(O)=C2\C(=O)C(=O)N(CCN(C)C)C2c2cccs2)cc1 (configuration not stated) | -5.42% | -3.79% | > 20.6 |
| COC(=O)c1ccc(C2C(C(=O)c3cc4ccccc4o3)=C(O)C(=O)N2CCCN(C)C)cc1 (configuration not stated) | -0.991% | -11.4% | > 20.6 |
| CC1(C)Cc2c(C#N)c(N3CCOCC3)nc(-c3ccccc3)c2CO1 | -10.7% | 6.12% | > 20.6 |
| Nc1ccc2c(c1)N1CCN=C1S2 | -0.461% | 8.4% | > 20.6 |
| C=CCSc1nnc2n(CCc3ccccc3)c(=O)c3c4c(sc3n12)COC(C)(C)C4 | -23.5% | -18.1% | > 20.6 |
| CC(NC(=O)OC(C)(C)C)C(=O)Oc1ccc2ccc(=O)oc2c1 (configuration not stated) | 24.1% | 10.7% | > 20.6 |
| CCCC1Cc2c(sc3nc(SC)nc(N)c23)CO1 (configuration not stated) | -3.09% | -1.16% | > 20.6 |
| CN1CC2(C)CN(C(c3ccccc3)c3ccccc3)CC(C)(C1)C2O (configuration not stated) | 14.1% | 2.94% | > 20.6 |
| c1ccc2c(c1)CCOC2CNCCCN1CCCCC1 (configuration not stated) | -0.837% | 2.31% | > 20.6 |
| CCOC(=O)c1[nH]c2ccc(F)cc2c1NC(=O)CCN1CCSCC1 | 0.77% | 0.475% | > 20.6 |
| CN1CCN(c2nc3c(c(=O)n(C)c(=O)n3C)n2Cc2cccc3ccccc23)CC1 | -9.31% | -2.69% | > 20.6 |
| N#Cc1cc(Oc2cccc3cccnc23)c(-n2nnc3ccccc32)cc1C#N | 11.4% | 11.7% | > 20.6 |
| COc1ccc(C2NC(=O)NC(O)(C(F)(F)F)C2C(=O)c2ccc(F)cc2)cc1 (configuration not stated) | -8.86% | -0.989% | > 20.6 |
| CCCCSc1nnc2n(CCc3ccccc3)c(=O)c3c4c(sc3n12)COC(C)(C)C4 | -9.1% | -12.7% | > 20.6 |
| CCC(NC(=O)Nc1nccs1)(C(F)(F)F)C(F)(F)F | -2.44% | -6.36% | > 20.6 |
| COc1ccc(/C=N/n2cncn2)cc1CSc1ccccn1 | -9.09% | 10.6% | > 20.6 |
| CCNc1sc(C(=O)c2cccs2)c(N)c1C#N | -8.55% | -7.29% | > 20.6 |

| Structure (SMILES) | activity change, negative = inhibition [1] | activity, negative = inhibition [2] | Potency [3] [µM] |
| --- | --- | --- | --- |
| CN(Cc1c(O)ccc2c1oc(=O)c1ccccc12)C1CCCCC1 | 2.27% | 4.77% | > 20.6 |
| C[C@]12CC[C@@H]3c4ccc(O)cc4CC[C@H]3[C@@H]1CC[C@@H]2OC(=O)CCC(=O)O | -5.44% | -12.1% | > 20.6 |
| CCN(CC)CCCn1c(C)cc2c(c1=O)C(c1ccccc1)C(C#N)=C(N)O2 (configuration not stated) | 1.7% | 2.65% | > 20.6 |
| Brc1ccc(-c2cnc3n2CCCC3)cc1 | 1.22% | 16.1% | > 20.6 |
| CC1CN(C2CCN(C(=O)c3ccccc3Cl)CC2)CC(C)O1 (configuration not stated) | 6.4% | 1.52% | > 20.6 |
| C=CCn1c(SCC#N)nc2c(c1=O)C(C)(C)Cc1ccccc1-2 | -2.85% | -1.93% | > 20.6 |
| C=CCOC(=O)C(C#N)c1nc2ccccc2nc1N1CCN(c2ccccc2OCC)CC1 (configuration not stated) | 9.88% | 2.33% | > 20.6 |
| C/C(=N\O)c1ccc2[nH]ccc2c1 | 2.69% | 13.9% | > 20.6 |
| Cc1ccc(S(=O)(=O)c2cc3c(=O)n4cccc(C)c4nc3n(CC3CCCO3)c2=N)cc1 (configuration not stated) | 2.16% | 2.48% | > 20.6 |
| Cc1ccc(-n2c(=O)c3c4c(sc3n3c(C)nnc23)COC(C(C)C)C4)cc1 (configuration not stated) | -7.34% | -0.5% | > 20.6 |
| CCCSc1nnc2n(-c3ccccc3OC)c(=O)c3c4c(sc3n12)CCC4 | 3.26% | 15% | > 20.6 |
| c1ccc2c(N3CCCCC3)nc(N3CCCCC3)nc2c1 | 21.1% | -3.49% | > 20.6 |
| COc1ccc(-c2nc3c(Br)c(N)c(Br)cc3o2)cc1 | 4.22% | 8.24% | > 20.6 |
| Cc1c(O)c(CN2CCCC2)cc2c1oc(=O)c1ccccc12 | 4.42% | -9.48% | > 20.6 |
| O=C1OC(Nc2ccc(Br)cc2F)c2ccccc21 (configuration not stated) | 0.165% | 2.24% | > 20.6 |
| CCOc1ccc(-c2nn3c(-c4ccc(OC)cc4)nnc3s2)cc1 | -1.24% | 24.4% | > 20.6 |
| COc1ccc(N/C=C(\C#N)c2nc3ccccc3n2C)c(OC)c1 | -21.3% | -22% | > 20.6 |
| Cc1ccc(OCC(=O)N2CCC(N3CCCCCC3)CC2)cc1 | 3.92% | 17.9% | > 20.6 |
| OCCN(CCO)c1ncnc2c1sc1nc(N3CCOCC3)c3c(c12)CCCC3 | -27.6% | -21.5% | > 20.6 |
